# Results as given in paper PMC11102866, “Nucleosome-bound NR5A2 structure reveals pioneer factor mechanism by DNA minor groove anchor competition”.
# Assays:
# [1] = target: NR5A2 wild type;histone octamer (Homo sapiens;, UniProt O00482;C0HKE1;Q6ZWY9;P84244;P62806 1-541;2-130;2-126;2-136;2-103, |); assay: SeEN-seq (EMSA of nucleosome library followed by sequencing); 0.8 uM human NR5A2; 20 mM Tris-HCl pH 7.5, 120 mM NaCl, 1 mM MgCl2, 10 uM ZnCl2, 1 mM DTT, 100 ug/ml BSA, room temperature, 30 min; 0.1 uM nucleosome library; high values mean tight binding
# [2] = target: mouse Nr5a2 wild type;histone octamer (Mus musculus;, UniProt P45448;C0HKE1;Q6ZWY9;P84244;P62806 1-560;2-130;2-126;2-136;2-103, |); assay: SeEN-seq (EMSA of nucleosome library followed by sequencing); 1.2 uM mouse Nr5a2; 20 mM Tris-HCl pH 7.5, 120 mM NaCl, 1 mM MgCl2, 10 uM ZnCl2, 1 mM DTT, 100 ug/ml BSA, room temperature, 30 min; 0.1 uM nucleosome library; high values mean tight binding
Binder,binding signal [1],binding signal [2]
"68 (nucleosome, reconstituted with mouse histones H2A, H2B, H3.3 and H4) DNA 1: ATCCTGGAGAATCCCGGTGCCGAGGCCGCTCAATTGGTCGTAGACAGCTCTAGCACCGCTTAAACGCACGTCAAGGCCATCCCCCGCGTTTTAACCGCCAAGGGGATTACTCCCTAGTCTCCAGGCACGTGTCAGATATATACATCCTGTGAT DNA 2: ATCACAGGATGTATATATCTGACACGTGCCTGGAGACTAGGGAGTAATCCCCTTGGCGGTTAAAACGCGGGGGATGGCCTTGACGTGCGTTTAAGCGGTGCTAGAGCTGTCTACGACCAATTGAGCGGCCTCGGCACCGGGATTCTCCAGGAT","0.625 log2 enrichment (bound/unbound, relative to Widom 601)","0.543 log2 enrichment (bound/unbound, relative to Widom 601)"
"70 (nucleosome, reconstituted with mouse histones H2A, H2B, H3.3 and H4) DNA 1: ATCCTGGAGAATCCCGGTGCCGAGGCCGCTCAATTGGTCGTAGACAGCTCTAGCACCGCTTAAACGCACGTATCAAGGCCACCCCGCGTTTTAACCGCCAAGGGGATTACTCCCTAGTCTCCAGGCACGTGTCAGATATATACATCCTGTGAT DNA 2: ATCACAGGATGTATATATCTGACACGTGCCTGGAGACTAGGGAGTAATCCCCTTGGCGGTTAAAACGCGGGGTGGCCTTGATACGTGCGTTTAAGCGGTGCTAGAGCTGTCTACGACCAATTGAGCGGCCTCGGCACCGGGATTCTCCAGGAT","1.27 log2 enrichment (bound/unbound, relative to Widom 601)","1.51 log2 enrichment (bound/unbound, relative to Widom 601)"
"72 (nucleosome, reconstituted with mouse histones H2A, H2B, H3.3 and H4) DNA 1: ATCCTGGAGAATCCCGGTGCCGAGGCCGCTCAATTGGTCGTAGACAGCTCTAGCACCGCTTAAACGCACGTACGTCAAGGCCACCGCGTTTTAACCGCCAAGGGGATTACTCCCTAGTCTCCAGGCACGTGTCAGATATATACATCCTGTGAT DNA 2: ATCACAGGATGTATATATCTGACACGTGCCTGGAGACTAGGGAGTAATCCCCTTGGCGGTTAAAACGCGGTGGCCTTGACGTACGTGCGTTTAAGCGGTGCTAGAGCTGTCTACGACCAATTGAGCGGCCTCGGCACCGGGATTCTCCAGGAT","1 log2 enrichment (bound/unbound, relative to Widom 601)","1.27 log2 enrichment (bound/unbound, relative to Widom 601)"
"73 (nucleosome, reconstituted with mouse histones H2A, H2B, H3.3 and H4) DNA 1: ATCCTGGAGAATCCCGGTGCCGAGGCCGCTCAATTGGTCGTAGACAGCTCTAGCACCGCTTAAACGCACGTACGCTCAAGGCCACGCGTTTTAACCGCCAAGGGGATTACTCCCTAGTCTCCAGGCACGTGTCAGATATATACATCCTGTGAT DNA 2: ATCACAGGATGTATATATCTGACACGTGCCTGGAGACTAGGGAGTAATCCCCTTGGCGGTTAAAACGCGTGGCCTTGAGCGTACGTGCGTTTAAGCGGTGCTAGAGCTGTCTACGACCAATTGAGCGGCCTCGGCACCGGGATTCTCCAGGAT","1.28 log2 enrichment (bound/unbound, relative to Widom 601)","1.51 log2 enrichment (bound/unbound, relative to Widom 601)"
"74 (nucleosome, reconstituted with mouse histones H2A, H2B, H3.3 and H4) DNA 1: ATCCTGGAGAATCCCGGTGCCGAGGCCGCTCAATTGGTCGTAGACAGCTCTAGCACCGCTTAAACGCACGTACGCGTCAAGGCCAGCGTTTTAACCGCCAAGGGGATTACTCCCTAGTCTCCAGGCACGTGTCAGATATATACATCCTGTGAT DNA 2: ATCACAGGATGTATATATCTGACACGTGCCTGGAGACTAGGGAGTAATCCCCTTGGCGGTTAAAACGCTGGCCTTGACGCGTACGTGCGTTTAAGCGGTGCTAGAGCTGTCTACGACCAATTGAGCGGCCTCGGCACCGGGATTCTCCAGGAT","1.21 log2 enrichment (bound/unbound, relative to Widom 601)","1.39 log2 enrichment (bound/unbound, relative to Widom 601)"
"69 (nucleosome, reconstituted with mouse histones H2A, H2B, H3.3 and H4) DNA 1: ATCCTGGAGAATCCCGGTGCCGAGGCCGCTCAATTGGTCGTAGACAGCTCTAGCACCGCTTAAACGCACGTTCAAGGCCACCCCCGCGTTTTAACCGCCAAGGGGATTACTCCCTAGTCTCCAGGCACGTGTCAGATATATACATCCTGTGAT DNA 2: ATCACAGGATGTATATATCTGACACGTGCCTGGAGACTAGGGAGTAATCCCCTTGGCGGTTAAAACGCGGGGGTGGCCTTGAACGTGCGTTTAAGCGGTGCTAGAGCTGTCTACGACCAATTGAGCGGCCTCGGCACCGGGATTCTCCAGGAT","0.77 log2 enrichment (bound/unbound, relative to Widom 601)","0.872 log2 enrichment (bound/unbound, relative to Widom 601)"
"71 (nucleosome, reconstituted with mouse histones H2A, H2B, H3.3 and H4) DNA 1: ATCCTGGAGAATCCCGGTGCCGAGGCCGCTCAATTGGTCGTAGACAGCTCTAGCACCGCTTAAACGCACGTACTCAAGGCCACCCGCGTTTTAACCGCCAAGGGGATTACTCCCTAGTCTCCAGGCACGTGTCAGATATATACATCCTGTGAT DNA 2: ATCACAGGATGTATATATCTGACACGTGCCTGGAGACTAGGGAGTAATCCCCTTGGCGGTTAAAACGCGGGTGGCCTTGAGTACGTGCGTTTAAGCGGTGCTAGAGCTGTCTACGACCAATTGAGCGGCCTCGGCACCGGGATTCTCCAGGAT","1.13 log2 enrichment (bound/unbound, relative to Widom 601)","1.45 log2 enrichment (bound/unbound, relative to Widom 601)"
"9 (nucleosome, reconstituted with mouse histones H2A, H2B, H3.3 and H4) DNA 1: ATCCTGGAGAATCAAGGCCACGAGGCCGCTCAATTGGTCGTAGACAGCTCTAGCACCGCTTAAACGCACGTACGCGCTGTCCCCCGCGTTTTAACCGCCAAGGGGATTACTCCCTAGTCTCCAGGCACGTGTCAGATATATACATCCTGTGAT DNA 2: ATCACAGGATGTATATATCTGACACGTGCCTGGAGACTAGGGAGTAATCCCCTTGGCGGTTAAAACGCGGGGGACAGCGCGTACGTGCGTTTAAGCGGTGCTAGAGCTGTCTACGACCAATTGAGCGGCCTCGTGGCCTTGATTCTCCAGGAT","3.63 log2 enrichment (bound/unbound, relative to Widom 601)","3.37 log2 enrichment (bound/unbound, relative to Widom 601)"
